Epigenetic derep – Quantitative High-Throughput Screen for Regulators of Epigenetic Control; murine LDR cells, GFP reporter derepression, 30 h; Potency, µM (highest dose often 53.9 µM), actives largely listed as activators; 280,000 tested, 0.2% active; active = well fitted activation curve with a large enough effect; inconclusive = small, poorly fitted or top-dose-only effect; note: nearly all actives have a fitted effect of over 60% in size
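In this reporter-derepression format, murine cells bearing a silenced integrated CMV-GFP locus incubate with test compound (30 h, 37 C), then are washed and imaged; fluorescent objects of 20–120 um count as induced cells.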
TRHR agonist – qHTS for Small Molecule Agonists and Allosteric Enhancers of Human TRH Receptor: Primary Screen for Agonists; Thyrotropin-releasing hormone receptor (Homo sapiens), P34981; TRHR cells, calcium flux fluo-8, FDSS agonist mode; activation, % at 2 µM; 360,000 tested, 0.18% active
Target sequence (P34981 whole entry, looked up): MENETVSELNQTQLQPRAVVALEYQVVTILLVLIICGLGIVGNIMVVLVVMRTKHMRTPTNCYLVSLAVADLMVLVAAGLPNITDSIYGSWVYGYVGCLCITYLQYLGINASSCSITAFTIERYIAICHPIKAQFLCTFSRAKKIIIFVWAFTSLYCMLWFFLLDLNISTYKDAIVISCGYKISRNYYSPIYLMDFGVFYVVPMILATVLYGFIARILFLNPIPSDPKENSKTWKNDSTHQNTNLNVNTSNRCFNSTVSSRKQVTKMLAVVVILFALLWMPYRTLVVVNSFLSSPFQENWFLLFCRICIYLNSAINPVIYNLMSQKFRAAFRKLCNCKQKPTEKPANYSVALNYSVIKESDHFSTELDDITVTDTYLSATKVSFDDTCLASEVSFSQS
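In this calcium-flux screen, cells bearing human TRHR are dye-loaded with fluo-8, baselined for 10 cycles, then exposed to library compounds; positive kinetic calcium responses during the agonist phase mark hits, with TRH as control.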
TRHR PAM – qHTS for Small Molecule Agonists and Allosteric Enhancers of Human TRH Receptor: Primary Screen for Enhancers | enhancement, % at 2 µM | 360,000 tested, 0.66% active | AID 493056, 2011 | Thyrotropin-releasing hormone receptor (Homo sapiens), P34981 | TRHR cells, fluo-8 calcium fluorescence, EC20 TRH enhancement; in the data active = enhancement above about 30%
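Enhancer read-out: after compound pinning and an initial kinetic agonist-mode read, an EC20 of TRH (10 nM final) was injected and fluo-8 calcium signal (Ex 480/Em 530) followed at 1 s/cycle for 100 cycles in TRHR-expressing cells.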
D1 ag – Allosteric Agonists of the Human D1 Dopamine Receptor: qHTS | HEK293 T-REx D1 cells, calcium flux, agonist mode | activation, % at 2 µM | 360,000 tested, 1% active | D(1A) dopamine receptor (Homo sapiens), P21728
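Agonism was scored from calcium flux recorded over 180 s (1 read/s) after pintool compound addition, following a 10-cycle baseline. Cells were inducible force-coupled HEK293 TREx D1, plated overnight at 30 C and loaded with no-wash calcium dye.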
D1 antagonist – Antagonist of Human D 1 Dopamine Receptor: qHTS | HEK293 TREx D1 cells, calcium flux, dopamine EC80; stronger effect = lower value | D(1A) dopamine receptor (Homo sapiens), P21728 | activity change, negative = inhibition, % at 10 µM | 360,000 tested, 3.2% active; in the data active = activity change below about -30%
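After overnight tetracycline induction at 30 C, force-coupled D1 HEK293 cells took up a no-wash calcium dye at room temperature. Compounds were added and monitored 180 s, and the response to EC80 dopamine was then recorded.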
D1 potentiator – Potentiators of Human D1 Dopamine Receptor: qHTS; D(1A) dopamine receptor (Homo sapiens), P21728; HEK293 TREx D1 cells, calcium flux, dopamine EC20 potentiation; potentiation, % at 10 µM; 360,000 tested, 0.036% active; AID 504651, 2011; in the data active = potentiation above about 30%
Numbers stand for hits; 0 = inactive; ? = inconclusive; - = no result given. Shown are actives, neighbours in structure and some others; about 4.6% of the full set was active somewhere. Cut-off read from the data, not from the text of the source, unless noted: active = activation above about 30%; inactive = the rest.

SMILES	Epigenetic derep	TRHR agonist	TRHR PAM	D1 ag	D1 antagonist	D1 potentiator
COc1ccc(NC(=O)[C@@]2(CC(=O)O)CC(/C=C/c3ccccc3)=NO2)cc1	-	0	0	0	0	0
O=C(c1cccc(F)c1)N1CCN(S(=O)(=O)c2ccccc2)CC1	0	0	0	0	0	0
COC(=O)c1ccccc1NC(=O)Cn1nc(C)c2nn(-c3ccc(Cl)cc3)c(C)c2c1=O	0	0	0	0	0	0
Cc1ccc(C)c(OCCCn2c(-c3ccc(Cl)cc3)nc3ccccc3c2=O)c1	0	0	0	0	0	0
O=C(Cc1ccc(Cl)cc1)c1c(O)cc(O)cc1O	0	-	-	-	-	-
Cc1cc(Nc2cccc(C(F)(F)F)c2)nc2ccc(NC(=O)c3cccnc3)cc12	0	0	0	0	0	0
O=C(N1CCc2ccc(S(=O)(=O)N3CCN(S(=O)(=O)c4ccc5c(c4)OCCO5)CC3)cc2C1)C(F)(F)F	-	0	0	0	0	0
COc1cccc(-c2nc3c(c(SCC(=O)Nc4cccc(C)c4C)n2)Cc2c(CO)cnc(C)c2O3)c1	0	0	0	0	0	0
Cc1ccc(-n2nc(C(=O)N3CCN(c4cc(Cl)ccc4C)CC3)c3c4ccccc4n(C)c3c2=O)cc1	0	0	0	0	0	0
CC1CCc2c(sc(NC(=O)c3cc(-c4ccc(F)cc4)on3)c2C(N)=O)C1 (centres undefined)	0	0	0	0	0	0
CCOc1ncccc1C(=O)NNC(=O)c1cccc(S(=O)(=O)Nc2ccc(OC)cc2)c1	-	0	0	0	-46.5	0
COc1ccc(Cl)cc1NC(=O)Cn1cc(C(=O)c2ccncc2)c(=O)c2cc(C)ccc21	0	0	0	0	0	0
Cc1ccc(C=Nc2ccccc2C(=O)Nc2ccccc2)cc1	0	0	0	0	0	0
C/C(=N\NC(=O)c1ccco1)c1ccc(-c2ccccc2)cc1	-	0	0	0	0	0
CC1CCCC(NC(=O)c2ccc(CNc3c(N4CCCC4)c(=O)c3=O)cc2)C1C (centres undefined)	0	0	0	0	-32.1	0
Cc1cccc(Oc2ncnc3oc(-c4ccccc4)cc23)c1C	0	0	0	0	-81.3	0
Cc1ccc(NC(=O)C(C)N2C(=O)c3ccccc3C2=O)cc1S(=O)(=O)N1CCOCC1 (centres undefined)	0	0	0	0	-42	0
CCOC(=O)c1c(C)[nH]c(C(=O)N(C)Cc2cccc(OC)c2OC)c1C	-	0	0	37.8	0	0
CCCCN(C(=O)C1CC(=O)N(c2ccc(CC)cc2)C1)c1c(N)n(CCC)c(=O)[nH]c1=O (centres undefined)	-	0	0	0	0	0
Cc1ccc(NC2=NC3(CCCC3)N=C(N)N2)c(C)c1	0	0	0	0	-37	0
COc1cc(/C=C2\CC/C(=C\c3ccc(OCCO)c(OC)c3)C2=O)ccc1OCCO	?	114	0	99	0	0
COc1ccc(C(=O)NCC(c2cccnc2)N2CCN(c3ccccc3F)CC2)cc1OC (centres undefined)	0	0	0	0	0	0
CC(C)(Oc1ccc(CCNC(=O)c2ccc(-c3ccccc3)o2)cc1)C(=O)O	0	0	0	0	0	0
COc1ccc(S(=O)(=O)c2nnn(-c3cc(Cl)c(OC)cc3OC)c2C)cc1	0	0	0	61	0	0
O=C(CCN1C(=O)C2C3CCC(C3)C2C1=O)OCC(=O)c1ccc(Cl)cc1 (centres undefined)	-	0	0	0	0	0
SMILES	Epigenetic derep	TRHR agonist	TRHR PAM	D1 ag	D1 antagonist	D1 potentiator
COc1ccc(CCN(C)Cc2ccc(OC)c(OCc3ccccc3)c2)cc1OC	0	0	0	0	0	0
COc1ccc(C)cc1Nc1n[n+](C)c(-c2ccc(O)cc2O)s1	-	0	0	0	-30.1	0
Cc1ccccc1Nc1nnc(-c2ccc(C)c(S(=O)(=O)N3CCCCC3)c2)c2ccccc12	0	0	0	0	0	0
CCCSCCCNC(=O)C1CCN(C(=O)c2cnn(-c3ccccc3)c2-n2cccc2)CC1	0	0	0	0	0	0
CCC(CO)NC(=O)C(=O)Nc1c2c(nn1-c1ccc(F)cc1)CSC2 (centres undefined)	0	0	0	0	-	0
Cc1ccsc1/C=N/NC(=O)CNC(=O)c1ccccc1	-	0	0	0	-47.2	0
COc1ccc(-c2nc(/C=C3\C(C)=Nc4ccccc43)c(O)o2)cc1	0	0	0	33	0	0
O=C(O)Cn1cccc1C(=O)c1ccccc1	0	0	0	33	0	0
O=c1oc2ccc3ccccc3c2cc1-c1nnc(Nc2ccccc2)s1	0	0	0	0	0	0
COc1cccc(NC(=O)COc2cccc(-n3cnnn3)c2)c1	0	0	0	0	0	0
COc1cc(CN2CCNC(=O)C2CC(=O)NC2CCCCC2)cc(OC)c1 (centres undefined)	-	0	0	0	0	0
O=C(CSc1cn(CC(=O)N2CCCCC2)c2ccccc12)NCc1ccc(F)cc1	0	0	0	0	0	0
CCC1=Nc2cc(C(=O)NCCN3CCCC3)ccc2Sc2ccccc21	-	0	0	0	-30	0
O=c1c(NCCc2ccc(Cl)cc2)nccn1-c1ccccc1	0	0	0	0	0	0
Cc1cc(C(=O)NCc2cc(C)n(C)n2)sc1-c1ccccc1	0	0	0	0	-34.3	0
Cc1cccc(C(=O)NC(=S)NNC(=O)c2ccccc2Cl)c1	0	35	0	301	-35	0
O=C(CSc1nc(=O)n(Cc2ccco2)c2c1CCC2)NCc1ccccc1Cl	0	0	0	0	-	0
Cc1ccc(CN2CCC(CNC(=O)c3cc4ccc5cccnc5c4[nH]3)CC2)cc1	0	0	0	40	0	0
CC1=CC(=O)C(C(C)C)=C/C1=N/OS(=O)(=O)c1ccccc1	0	0	0	0	-31	0
Cc1ccc2oc3c(c(=O)c2c1)C1(C(=O)N(C)c2ccccc21)N(CCCO)C3=O (centres undefined)	0	0	35.5	0	0	0
Cc1ccc(O)c(NC(=O)c2cc(-c3ccccc3Cl)on2)c1	-	0	0	0	-33	0
CCNC(=O)COc1ccc(Br)cc1Cl	0	0	0	0	0	0
O=C(Nc1ccc(Nc2ccccc2)cc1)N1CCOCC1	0	0	0	0	0	0
